Assay results as given in PubChem BioAssay (Tox21).
Records with an inconclusive call do not appear. Entries that show only a call come without a potency. Unmarked numbers belong to inactive results. Active and inactive are the calls of the source. Calls come from the whole dose curve; as a rule, active = well fitted inhibition curve with a large enough effect in the repeat runs; inconclusive = weak or mixed curves; inactive = no such curve, though single readings can be large or run the other way.

These compounds were tested against Cytochrome P450 3A4 (Homo sapiens) (UniProt P08684) (assay: Cytochrome P450 Family 3 Subfamily A Member 4 (CYP3A4) small molecule antagonists: luciferase reporter qHTS assay (AID 1671201; note: nearly all actives have a fitted effect of over 50% in size)). Conditions: P450-Glo CYP3A4 enzyme, luciferin luminescence, 1 h; series mostly up to 115 µM.
Chain of Cytochrome P450 3A4 (Homo sapiens) (P08684 whole entry, looked up): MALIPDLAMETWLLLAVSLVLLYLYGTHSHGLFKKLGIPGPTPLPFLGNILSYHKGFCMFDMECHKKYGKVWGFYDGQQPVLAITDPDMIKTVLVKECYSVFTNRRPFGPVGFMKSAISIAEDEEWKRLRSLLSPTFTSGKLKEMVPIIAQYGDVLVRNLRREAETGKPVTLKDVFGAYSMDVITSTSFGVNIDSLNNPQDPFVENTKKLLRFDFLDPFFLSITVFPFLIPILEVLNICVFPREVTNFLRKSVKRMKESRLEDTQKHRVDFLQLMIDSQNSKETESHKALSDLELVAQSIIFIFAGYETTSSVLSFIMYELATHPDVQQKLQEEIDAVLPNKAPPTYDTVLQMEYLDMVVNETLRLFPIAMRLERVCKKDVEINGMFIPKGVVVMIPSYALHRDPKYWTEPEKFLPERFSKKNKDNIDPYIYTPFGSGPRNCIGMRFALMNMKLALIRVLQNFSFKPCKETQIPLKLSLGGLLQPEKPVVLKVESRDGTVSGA
Text: National Center for Advancing Translational Sciences [NCATS]
U.S. Environmental Protection Agency [EPA]
National Institutes of Environmental Health Sciences [NIEHS]
National Toxicology Program [NTP]
U.S. Food and Drug Administration [FDA]
Cytochrome P450 (CYP) enzymes are membrane-bound hemeproteins that play a key role in metabolism of drugs and xenobiotics. Evaluation of the effect of chemicals on CYP isozymes is useful to minimize the adverse drug reactions and toxicities in drug development process. Tox21 chemicals were tested for their effect on CYP enzyme activities by using P450-Glo (TM) screening systems (Promega Corporation, Madison, WI). These systems provide a luminescent method containing proluciferin substrates and are converted to luciferin products by CYP isozymes. The luciferin products formed are detected with a luciferin detection reagent, and the amount of light produced is proportional to CYP activity. P450-Glo (TM) CYP3A4 screening system (Catalog. No. V9910) was used to detect the compounds that interfere in CYP3A4 activity. The positive control compound used for CYP3A4 assay is ketoconazole (Sigma-Aldrich, St. Louis, MO).
Tox21 Assay Protocol Summary:
Two ul of enzyme-substrate mix was dispensed into medium binding white/solid 1536-well plates (Greiner Bio-One North America Inc., Monroe, NC) using a BioRaptr Flying Reagent Dispenser (FRD, Beckman Coulter, Brea, CA). Compounds dissolved in DMSO and positive control (ketoconazole) were transferred to the assay plates at 23 nl using a Pintool station (Wako, San Diego, CA). The assay plates were incubated at room temperature for 10 min. Then 2 ul of NADPH regeneration solution was added to each well of the assay plates using an FRD and incubated at room temperature for 1 h. The reaction was stopped by adding 4 ul of detection reagent using an FRD and after 20 min incubation at room temperature the luminescence signal was measured using a ViewLux plate reader (Perkin Elmer, Shelton, CT). Data were expressed as relative luminescence units.
Potency is the fitted concentration of half-maximal effect.

| Structure (SMILES) | Potency | activity change, negative = inhibition |
| --- | --- | --- |
| Cc1ccc(S(=O)(=O)NC2CCCCC2)cc1 | 17.7 µM (active) |  |
| CC(C)(CCl)c1ccccc1 | inactive |  |
| CCCCOC(=O)CCS | inactive |  |
| CCCC1C(CC)=CC(CC)=CN1c1ccccc1 (stereo not given) | 31.7 µM (active) |  |
| CCC(C)(C)C1CCC(O)CC1 (stereo not given) | inactive |  |
| CC(C)CCCC(=O)O | inactive |  |
| CC(C)(C)CC(C)(C)c1ccc(OCCO)cc1 | 17.7 µM (active) |  |
| C/C(=N/NC(=O)c1ccncc1)C(=O)O | inactive |  |
| CCn1cc(C(=O)O)c(=O)c2cc(F)c(N3CCNCC3)nc21 | inactive |  |
| CCCCCCCCCCCC[N+](C)(C)CCCS(=O)(=O)[O-] | inactive |  |
| CC(=O)OCC(=O)[C@H]1CC[C@H]2[C@@H]3CCC4=CC(=O)CC[C@]4(C)[C@H]3CC[C@]12C | inactive |  |
| C1COCO1 | inactive |  |
| CCc1c2c(nc3ccc(OC(=O)N4CCC(N5CCCCC5)CC4)cc13)-c1cc3c(c(=O)n1C2)COC(=O)[C@]3(O)CC | inactive |  |
| Fc1c(F)c(F)c(Br)c(F)c1F | inactive |  |
| O=C(O)c1ccccc1NCCc1ccccc1 | inactive |  |
| CCC(C(=O)OCCOCCN(CC)CC)c1ccccc1 (stereo not given) | inactive |  |
| CC(COc1ccc(C(C)(C)C)cc1)OS(=O)OCCCl (stereo not given) | inactive |  |
| C=CC(C)=CCC=C(C)C | 28.3 µM (active) |  |
| CCNC(=O)N1CCN(CCCC(c2ccc(F)cc2)c2ccc(F)cc2)CC1 | inactive |  |
| CCC1(C)CC(=O)NC1=O (stereo not given) | inactive |  |

| Structure (SMILES) | Potency | activity change, negative = inhibition |
| --- | --- | --- |
| CC(=O)Oc1ccc2c(c1)CC[C@@H]1[C@@H]2CC[C@]2(C)[C@@H](O)CC[C@@H]12 | inactive |  |
| COc1cc2[nH]c(=O)[nH]c(=O)c2cc1OC | inactive |  |
| COc1cc2c(N3CCN(C(=O)Nc4ccc(OC(C)C)cc4)CC3)ncnc2cc1OCCCN1CCCCC1 | inactive |  |
| Cc1nc2ccccc2s1 | inactive |  |
| Oc1cc(O)c(Cl)cc1Cl | 36.5 µM (active) |  |
| Cc1nc2ccccn2c(=O)c1CCN1CCC(C(=O)c2ccc(F)cc2)CC1 | inactive |  |
| Cc1oc(C)c(C(=O)Nc2ccccc2)c1C | inactive |  |
| CCCCC(CC)COC(=O)COc1ccc(Cl)cc1C (stereo not given) | 8.94 µM (active) |  |
| CSc1ccc(Oc2ccc(S(N)(=O)=O)cc2CN(C)C)cc1C | inactive |  |
| CCOC(=O)[C@@H](C)Oc1ccc(Oc2nc3ccc(Cl)cc3o2)cc1 | inactive |  |
| C=CCCCCCCCCCCCCCCCC |  | 6.02% [at 10.5 µM] |
| CCOC(=O)C(C)Oc1ccc(Oc2nc3ccc(Cl)cc3o2)cc1 (stereo not given) | inactive |  |
| CCCCCCCCSCCO | inactive |  |
| COC(=O)CC(=O)C(C)(C)C | inactive |  |
| CC1(C)C2=CCCC(C)(C)[C@]23CC[C@H]1C3 | 35.6 µM (active) |  |
| CCCCCCCCCCCCCCCCBr |  | -0.429% [at 23.6 µM] |
| Cc1cnc(C)c(C)n1 | inactive |  |
| O=C(O)c1cccc(O)c1 | inactive |  |
| CCCOc1ccc(S(=O)(=O)N2CCN(CC)CC2)cc1-c1nc2c(CC)n(Cc3ccccn3)nc2c(=O)[nH]1 | 0.399 µM (active) |  |
| CCCCCCCCCOC(C)=O | inactive |  |
